Source: PubChem BioAssay (NCI)
About 83,000 compounds went through this panel and 20% of them were active in at least one assay; those are over-represented in the sample as a whole.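 Growth was measured after 48 h exposure to one concentration of compound in 96-well plates. Values under 10 count as active.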 Unmarked numbers belong to inactive results. Active and inactive are the calls of the source.

Key:
Experiment in all cases: NCI-60 one-dose screen, 48 h (100 = growth as untreated, 0 = no growth, -100 = all killed)
Conditions in all cases: 10 µM
[1] = test system: NCI-H23 lung
[2] = test system: NCI-H226 lung
[3] = test system: NCI-H322M lung
[4] = test system: HOP-62 NSCLC
[5] = test system: NCI-H460 lung
[6] = test system: HOP-92 NSCLC
[7] = test system: NCI-H522 lung
[8] = test system: A549/ATCC NSCLC
[9] = test system: 786-0 renal
[10] = test system: COLO 205 colon
[11] = test system: DU-145 prostate
[12] = test system: K-562 leukemia
[13] = test system: MALME-3M melanoma
[14] = test system: MDA-MB-231 breast
[15] = test system: RXF 393 renal
[16] = test system: SF-268 CNS
[17] = test system: SF-295 CNS
[18] = test system: SF-539 CNS
[19] = test system: UACC-257 melanoma
[20] = test system: M14 melanoma

Compound | growth [1] | growth [2] | growth [3] | growth [4] | growth [5] | growth [6] | growth [7] | growth [8] | growth [9] | growth [10] | growth [11] | growth [12] | growth [13] | growth [14] | growth [15] | growth [16] | growth [17] | growth [18] | growth [19] | growth [20]
COc1ccc(-c2ccc(-c3ccc(C(=N)N)c(F)c3)s2)cc1 | -81.9% (active) | -41% (active) | -91.5% (active) | -75.7% (active) | -84.2% (active) | -87.8% (active) | -76.5% (active) | -81.9% (active) | -82.5% (active) | -71.1% (active) | -97.8% (active) | -70.2% (active) | -62% (active) | -89% (active) | -80.4% (active) | -89.8% (active) | -87.5% (active) | -93.7% (active) | -87.1% (active) | -83.5% (active)
CN(C)c1ccc2c(c1)OC(N)=C(C#N)C2c1ccc2c(c1)CCCN2C (stereo not given) | 33.3% | 37.3% | 52.3% | 31.7% | 12.4% | 47.1% | -26.4% (active) | 27.5% | 43.7% | -10.2% (active) | 25.7% | 16.5% | 67.8% | 38.6% | 8.31% (active) | 49.4% | -14.4% (active) | -2.99% (active) | 54.7% | 2.75% (active)
COc1cc(OC)cc(-c2ccc(-c3ccc(C(=N)N)cn3)o2)c1 | 61.6% | 60.7% | 2.03% (active) | 6.78% (active) | -76.6% (active) | -21.8% (active) | -50.7% (active) | 4.73% (active) | -40.2% (active) | -56.9% (active) | 21.6% | -59.9% (active) | -79.9% (active) | -83.2% (active) | -69.9% (active) | -20.3% (active) | -70.5% (active) | -69.1% (active) | -80.6% (active) | -77.9% (active)
COc1ccc(CCc2nc3cc(-c4c(C)noc4C)ccc3n2CCN2CCOCC2)cc1 | 49.5% | 48.3% | 75.8% | 40.2% | 30.4% | -7.34% (active) | 12% | 26.4% | 60.8% | 5.86% (active) | 80.1% | 13.7% | -37.4% (active) | 81.7% | 70.1% | 50.4% | -35% (active) | 90.4% | 12.9% | 20.6%
c1ccc(COCC[P+](c2ccccc2)(c2ccccc2)c2ccccc2)cc1 | -10.1% (active) | 28.5% | 10.4% | 22.1% | 3.37% (active) | -29.9% (active) | -9.64% (active) | 8.47% (active) | 16.9% | -41.2% (active) | 15% | 3.16% (active) | 4.01% (active) | 5.14% (active) | 29.6% | 15.4% | -46% (active) | 18.5% | -22.7% (active) | 10.9%
O=C(O)CNS(=O)(=O)c1ccc(OCCOc2ccc(S(=O)(=O)NCC(=O)O)cc2)cc1 | 95.9% | 100% | 97.4% | 92.8% | 109% | 104% | 88.9% | 104% | 104% | 99.8% | 107% | 104% | 99.7% | 108% | 106% | 98.9% | 104% | 93.6% | 104% | 104%
CC1(CO)CCCC12OCCO2 (stereo not given) | 106% | 99.7% | 107% | 100% | 105% | 120% | 93% | 101% | 102% | 114% | 117% | 100% | 113% | 104% | 100% | 110% | 82.3% | 96.2% | 99.8% | 106%
S=c1c2ncccc2c(-c2ccccn2)nn1Cc1ccccn1 | 90.6% | 104% | 102% | 85.3% | 108% | 94.7% | 88.5% | 81% | 96.9% | 92.8% | 111% | 95.6% | 89.6% | 112% | 114% | 108% | 96% | 99.7% | 95.6% | 89.9%
COc1ccc(OC)c([N+](=O)[O-])c1C=O | 107% | 92% | 101% | 78.2% | 108% | 91.1% | 76.9% | 101% | 110% | 124% | 116% | 42.4% | 108% | 107% | 80.6% | 109% | 93.7% | 105% | 84.1% | 108%
COc1cc(CSc2nc3ccc(Cl)cc3c(=O)n2Cc2ccccc2)cc(OC)c1OC | 25% | 47.9% | 47.5% | 37.7% | 20.5% | 71.3% | -0.0842% (active) | 42.2% | 43.4% | -37.8% (active) | 40.8% | 12.9% | 38.9% | 38.8% | 13.1% | 41% | 28.9% | 5.82% (active) | 46.5% | 35.4%
NC1CCC(Nc2nc(NCc3ccc(-c4cccs4)nc3)c3ncn(C4CCCC4)c3n2)CC1 (stereo not given) | -33.8% (active) | -9.23% (active) | 19% | -2.05% (active) | 3.28% (active) | -13% (active) | -52.6% (active) | 4.31% (active) | 0.15% (active) | -51.4% (active) | 8.83% (active) | -6% (active) | -74.7% (active) | -0.601% (active) | -50% (active) | -5.75% (active) | 0.906% (active) | -56.7% (active) | -74.6% (active) | -80.6% (active)
CCc1c(C)[nH]c(=O)c(C(N)=O)c1C#N | 107% | 117% | 104% | 96.7% | 106% | 109% | 80.5% | 89.4% | 96.2% | 110% | 115% | 114% | 103% | 102% | 108% | 105% | 98.1% | 92.9% | 92.5% | 97.5%
Cc1cccc2c(Nc3ccc(NS(C)(=O)=O)cc3)c3ccc([N+](=O)[O-])cc3nc12 | -17.6% (active) | -20.8% (active) | 36.4% | 14% | -34.6% (active) | -16.7% (active) | -68.3% (active) | 1.51% (active) | 5.57% (active) | 34.9% | -15.3% (active) | 1.15% (active) | -22% (active) | 61.4% | -31.9% (active) | 12.5% | -15.2% (active) | 16.8% | -16.3% (active) | 16.7%
NC1CCC(Nc2nc(NCc3ccc(-c4ccccc4O)nc3)c3ncn(C4CCCC4)c3n2)CC1 (stereo not given) | -50.2% (active) | -3.35% (active) | 10.1% | -9.04% (active) | -8.3% (active) | -17.7% (active) | -55.2% (active) | -25.2% (active) | -38.3% (active) | -70.4% (active) | -4.56% (active) | -41.2% (active) | -76.1% (active) | -22% (active) | -67.4% (active) | -25.8% (active) | -14.4% (active) | -81% (active) | -68.6% (active) | -81.5% (active)
COc1cccc2c1C(=O)c1c(O)c3c(c(O)c1C2=O)C[C@@](O)(C(=O)COC(=O)c1ccccc1)C[C@@H]3OC1CC(N)C(O)C(C)O1 (stereo not given in full) | -65.6% (active) | -71.9% (active) | -95.7% (active) | -96.8% (active) | -80.9% (active) | -77.9% (active) | -85.8% (active) | -85.1% (active) | -83.9% (active) | -90.9% (active) | -87.6% (active) | -73.7% (active) | -88.4% (active) | -82% (active) | -80.3% (active) | -65.6% (active) | -91.2% (active) | -94.7% (active) | -91.3% (active) | -69.9% (active)
